Our source for the PBM binding z-score values is the supplement of paper PMC6555819.

The test system of the first assay is RXRa homodimer (NR concentration 180 nM). Kind of assay: PBM binding z-score (relative to random genomic background probes); higher = stronger binding; sequences stand for … in GC…GCGATTGACAGCGTAGAATGAAGG
The gist of the method:
(§1)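 Custom Agilent 4×180K protein-binding microarrays carried double-stranded probes. Their 34-nt variable regions held direct-repeat seeds, single-nucleotide variants, half-site ablations and random human genomic background sequences. Arrays were incubated 1 h with ligand-free nuclear receptor dimers in PBS pH 7.4, 2% milk, 0.02% Triton X-100, 1 mM DTT, 0.2 mg/mL BSA and 0.4 mg/ml salmon testes DNA. Antibodies against each partner (one per run) detected binding, and scanned fluorescence was regression-normalized. Binding z-scores use random background probes as reference.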
The sequence AGTCAAAGTTCACTAGGTAACGTTAGATTCAGCT yielded a PBM binding z-score of 4.

For ACTAGCAGGCCTAGGGTCACTCAAGATTAGTCCG, the PBM binding z-score came out at 3.15.

Turning to TCTGCTAGGTCAACGATGGTCAGCTCATCTGCTA, the PBM binding z-score was found to be 2.41.

As for ATCTCTAGGTAACCAAGTTTAGTGAATGCCGAAC, the PBM binding z-score turned out to be 0.298.

Take CCTACTGGGCAATCAGGTCATTGATATCAACGTT: the PBM binding z-score worked out at 1.06.

As for CGAACTAGGTCATTGACAGGTCAGTGAATAGTAA, the PBM binding z-score came to 4.6.

Sequence TCTTGTAGATCAATCAGGTTAAGAAAGCCTGAGT showed a PBM binding z-score of 0.241.

Turning to CGAACTAGGCCATCCAGGACAGTGAATACATTGA, the PBM binding z-score was 0.302.

For the sequence CATACAGGGTCAGCTAGGCCAGAGTGGGGACGGC, the PBM binding z-score worked out at 4.23.

For CCTAGTTGATCAGGAGGTCACACACCGGATATGA, the PBM binding z-score amounted to 4.41.

AGAACGAGGGCAATGAGATGATAGCACGGGTGGC returned a PBM binding z-score of 0.713.

With AGAATGAGGTTATTCAGATCAGGGAATTGCGGTC, the PBM binding z-score is 2.13.

Sequence ATCTCTAGGTAAAGTTCCGTGAAAGATCGATAGA yielded a PBM binding z-score of 0.0302.

CTCGAAAGGTCGTGCTCAGGTGAGCATACCAAAC registered a PBM binding z-score of 5.55.

CGTACTAGGTCATCCAGGACAGTGAATACATTGA gave a PBM binding z-score of 2.67.

In the case of CAGCCTAGGTCAGGGCCAGGATAGGAGGAACGTT, the PBM binding z-score worked out at 1.53.

GATACAGGGTCAGCTAGAGGCCTGAGTATGGAAA had a PBM binding z-score of 4.29.

On to CCGATTAGGTTATGGGGCATTCAGGCAACGGTGA, for which the PBM binding z-score worked out at 0.612.

Sequence ATCACTAGGTAACAAGTTCAGTGAAAGAGAGGAC displayed a PBM binding z-score of 0.815.

With ATCTCTAGCTAAAGTTCAGTGAAAGATCGATAGA, the PBM binding z-score worked out at 1.11.

The sequence AGAATGTGGTTACCAAAGATCAGGGAAACGCTTG came in with a PBM binding z-score of 0.156.

Regarding GCTAGCAGGCCATTTGGATCACTCAATGACGGGC, the PBM binding z-score is -0.0428.

ATCGAAAGGTCGAGGTGAGTATTGAGAAAGGGAA gave a PBM binding z-score of 4.12.

On to GCGACTGGGGCATCAGCAGGTTACAATAACTTAA, for which the PBM binding z-score amounted to 0.334.

ATCGAAAGGTCGTGCGGTGAGTATACAGAAAGGC returned a PBM binding z-score of 4.78.

In the case of ATATGTAGATTAGCTGGGGTCATTCAGACTAGGC, the PBM binding z-score is 4.94.

Take ACTGTTAGTTGAGACGAGGGCAACCGATAGGTTG: the PBM binding z-score was 0.451.

As to TAGCCTAGGTCATGCGGGCTAGTATAGTGTCGGC, the PBM binding z-score worked out at 2.92.

The sequence ATCACTAGGTAAAGTTCAGTGAAAGATCGATAGA returned a PBM binding z-score of 1.55.

As for TCATATAGGTAAAAGGTGTAAGTCGGTGTGGTAA, the PBM binding z-score was 0.644.

In the case of CCGAATGGGGCAAGGTTACCATAACGCACAGCCA, the PBM binding z-score came out at 1.39.

ATCTCTAGGTAACAAGTTCACTGAAAGAGAGGAC yielded a PBM binding z-score of 1.87.

Consider GCGACTCGGGCAAAGCAGGTTACCATAAGGTTGG, for which the PBM binding z-score is 0.252.

ATCGAAAGGTCGAGATGAGTATAGAGAAAGGGAA had a PBM binding z-score of 3.81.

ATATGTAGGTTAAGGGTCATTCGGGTTGGTTCGC yielded a PBM binding z-score of 6.11.

The sequence AGAATGAGGTTATACGTAGATCAGGTAAGAAAGT came in with a PBM binding z-score of 2.31.

GCTTACGGGTCAAGGGTTATAGCATGAATAGAAT: the PBM binding z-score was 7.3.

AATCCAGGGTCACTAGGCCAGAGTAGGTACGAAT: the PBM binding z-score was determined as 5.55.

ATCTCTAGGTCAAGTTCAGTGAAAGATCGATAGA came in with a PBM binding z-score of 3.73.

In the case of GCTTGTAGATCAAGGTCAAGAAAGACTAAGCTAA, the PBM binding z-score came to 3.6.

The subject of the next assay is THRa:RXRa (NR concentration 90 nM, RXRa partner concentration 90 nM). The assay is described as above. The gist of the method: as §1
Regarding AGTCAAAGTTCACTAGGTAACGTTAGATTCAGCT, the PBM binding z-score was 2.05.

Sequence ACTAGCAGGCCTAGGGTCACTCAAGATTAGTCCG had a PBM binding z-score of 3.27.

Regarding TCTGCTAGGTCAACGATGGTCAGCTCATCTGCTA, the PBM binding z-score was found to be 3.15.

The sequence ATCTCTAGGTAACCAAGTTTAGTGAATGCCGAAC had a PBM binding z-score of 0.78.

CCTACTGGGCAATCAGGTCATTGATATCAACGTT had a PBM binding z-score of 3.13.

The sequence CGAACTAGGTCATTGACAGGTCAGTGAATAGTAA had a PBM binding z-score of 3.32.

TCTTGTAGATCAATCAGGTTAAGAAAGCCTGAGT gave a PBM binding z-score of 1.02.

On to CGAACTAGGCCATCCAGGACAGTGAATACATTGA, for which the PBM binding z-score turned out to be 1.57.

Consider CATACAGGGTCAGCTAGGCCAGAGTGGGGACGGC, for which the PBM binding z-score was found to be 3.12.

CCTAGTTGATCAGGAGGTCACACACCGGATATGA displayed a PBM binding z-score of 3.6.

Sequence AGAACGAGGGCAATGAGATGATAGCACGGGTGGC displayed a PBM binding z-score of 0.651.

Turning to AGAATGAGGTTATTCAGATCAGGGAATTGCGGTC, the PBM binding z-score was determined as 2.51.

The sequence ATCTCTAGGTAAAGTTCCGTGAAAGATCGATAGA displayed a PBM binding z-score of 0.529.

As to CTCGAAAGGTCGTGCTCAGGTGAGCATACCAAAC, the PBM binding z-score is 4.12.

On to CGTACTAGGTCATCCAGGACAGTGAATACATTGA, for which the PBM binding z-score stood at 3.76.

For CAGCCTAGGTCAGGGCCAGGATAGGAGGAACGTT, the PBM binding z-score worked out at 2.31.

For the sequence GATACAGGGTCAGCTAGAGGCCTGAGTATGGAAA, the PBM binding z-score came out at 2.49.

Sequence CCGATTAGGTTATGGGGCATTCAGGCAACGGTGA returned a PBM binding z-score of 1.19.

For the sequence ATCACTAGGTAACAAGTTCAGTGAAAGAGAGGAC, the PBM binding z-score is 1.54.

As to ATCTCTAGCTAAAGTTCAGTGAAAGATCGATAGA, the PBM binding z-score stood at 0.511.

AGAATGTGGTTACCAAAGATCAGGGAAACGCTTG displayed a PBM binding z-score of -0.05.

On to GCTAGCAGGCCATTTGGATCACTCAATGACGGGC, for which the PBM binding z-score was -0.754.

For ATCGAAAGGTCGAGGTGAGTATTGAGAAAGGGAA, the PBM binding z-score was 2.93.

In turn, GCGACTGGGGCATCAGCAGGTTACAATAACTTAA yielded a PBM binding z-score of 0.895.

For the sequence ATCGAAAGGTCGTGCGGTGAGTATACAGAAAGGC, the PBM binding z-score stood at 2.51.

ATATGTAGATTAGCTGGGGTCATTCAGACTAGGC: the PBM binding z-score turned out to be 4.26.

In turn, ACTGTTAGTTGAGACGAGGGCAACCGATAGGTTG came in with a PBM binding z-score of 2.63.

As to TAGCCTAGGTCATGCGGGCTAGTATAGTGTCGGC, the PBM binding z-score amounted to 3.15.

Regarding ATCACTAGGTAAAGTTCAGTGAAAGATCGATAGA, the PBM binding z-score came out at 1.24.

With TCATATAGGTAAAAGGTGTAAGTCGGTGTGGTAA, the PBM binding z-score was 0.0897.

Regarding CCGAATGGGGCAAGGTTACCATAACGCACAGCCA, the PBM binding z-score worked out at 1.26.

As for ATCTCTAGGTAACAAGTTCACTGAAAGAGAGGAC, the PBM binding z-score is 2.12.

With GCGACTCGGGCAAAGCAGGTTACCATAAGGTTGG, the PBM binding z-score turned out to be 1.87.

In the case of ATCGAAAGGTCGAGATGAGTATAGAGAAAGGGAA, the PBM binding z-score stood at 1.93.

In the case of ATATGTAGGTTAAGGGTCATTCGGGTTGGTTCGC, the PBM binding z-score is 3.39.

Sequence AGAATGAGGTTATACGTAGATCAGGTAAGAAAGT displayed a PBM binding z-score of 2.39.

As for GCTTACGGGTCAAGGGTTATAGCATGAATAGAAT, the PBM binding z-score was 3.14.

Sequence AATCCAGGGTCACTAGGCCAGAGTAGGTACGAAT showed a PBM binding z-score of 3.54.

For the sequence ATCTCTAGGTCAAGTTCAGTGAAAGATCGATAGA, the PBM binding z-score was 3.44.

Turning to GCTTGTAGATCAAGGTCAAGAAAGACTAAGCTAA, the PBM binding z-score was found to be 3.36.
